# An excerpt weighted towards active compounds, which were near 1.1% of everything screened.
# BJeLR lethal = MLPCN primary cell-based screen for lethality selective to Ras in HRASV12 cells | BJeLR (HRASV12) viability, CellTiter-Glo ATP luminescence, 48 h | hit rate 0.17% among 300,000 | inhibition, % (concentration not given with the values); in the data active means inhibition above about 50%
# PrP 5UTR inh = inhibition of PrP 5' UTR reporter expression. hit rate 0.35% among 340,000. inhibition, % (test concentration not listed). cell-based PrP 5' UTR mRNA reporter, plate reader; in the data active means inhibition above about 52%; further: 0 = median of the neutral control wells
# PrPC surface inh = inhibitors of human cell surface prion protein PrPC, primary screen, cell-based, TR-FRET | TR-FRET read-out | AID 720596, 2013 | Major prion protein (Homo sapiens), P04156 | hit rate 0.43% among 370,000 | inhibition, % at 13.8 µM; in the data active means inhibition above about 24%; further: 0% = median of the test wells and 100% = reference compound wells
# MazF activator = activators of E. coli MazEF toxin-antitoxin RNase, primary screen, biochemical, fluorescence, uHTS; Endoribonuclease toxin MazF (Escherichia coli (strain K12)), P0AE70; FAM/BHQ RNA-DNA oligo cleavage fluorescence, 5 h; activation, % at 20 µM; hit rate 0.32% among 350,000; in the data active means activation above about 50%
# Target sequence (P0AE70 whole entry, looked up): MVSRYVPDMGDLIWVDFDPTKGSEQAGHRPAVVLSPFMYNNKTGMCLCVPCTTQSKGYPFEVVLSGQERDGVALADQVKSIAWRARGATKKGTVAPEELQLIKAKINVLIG
# PrP UTR cherry = prion 5' UTR mRNA inhibition, cherry-pick retest; hit rate 48% among 1,100; shares compounds with PrP 5UTR inh; cell-based prion protein 5' UTR reporter, plate reader; inhibition, % at 2.5 µM; in the data active means inhibition above about 54%
# Numbers without * were called inactive; ? = inconclusive; · = no result shown; ! = a repeat was not active.
SMILES,BJeLR lethal,PrP 5UTR inh,PrPC surface inh,MazF activator,PrP UTR cherry
COc1cc(CC(=O)N(c2ccccc2)c2nc(C)cs2)cc(OC)c1OC,5,61*,2,-16,-8
CC(C)c1nnc(NC(=O)CSc2nnc(NC(=O)c3c(F)cccc3F)s2)s1,1,79*,-3,1,-2
O=C(Nc1ccc(N2CCCCC2)cc1)c1ccccn1,44,93*,·,2,90*
O=C(O)CCCc1ccc2c(c1)CCc1ccccc1-2,-8,65*,-3,3,75*
Cc1c(/C=N\NC(=O)C2COc3ccccc3O2)c2ccccc2n1C (stereo not drawn),22,67*,4,12,83*
O=c1cc(CN2CCCc3ccccc32)nc2sccn12,11,-16,-15,91*,·
Cc1cc(C(=O)COC(=O)c2cccnc2Cl)c(C)n1CC1CCCO1 (stereo not drawn),10,59*,1,1,43
O=C(O)CSCC(=O)Nc1ccc(C2CCCCC2)cc1,-11,53*,4,5,54*
CC(C)(C)S(=O)(=O)N1C[C@H]2C(=C(CCO)C[C@H]3C(=O)N(c4ccccc4)C(=O)[C@H]32)[C@@H]1CCO,·,·,1,·,·
Cc1ccccc1CN1CCCCC(NC(=O)c2ccc(F)c(F)c2)C1=O (stereo not drawn),·,·,8,·,·
CCOC(=O)N1CCN(c2nc3ccccc3nc2C(C#N)C(=O)NCCc2ccccc2)CC1 (stereo not drawn),4,-70,-5,-50,·
COc1ccc(CN(C)CC(=O)Nc2ccccc2C(F)(F)F)cc1,-4,81*,5,-8,-19
CCOC(=O)NC1CCc2cc(OC)c(OC)c(OC)c2-c2ccc(SC)c(=O)cc21 (stereo not drawn),·,58*,-21,2,86*
Clc1cccc(-c2nc(-c3ccccn3)no2)c1,5,47,9,6,·
c1ccc2nc(-c3ccc(N4CCOCC4)cc3)ccc2c1,12,75*,2,-14,67*
COc1ccc(OC)c(S(=O)(=O)N2Cc3ccccc3CC2C(=O)Nc2nccs2)c1 (stereo not drawn),·,69*,-1,0,-33
NC(=O)c1nn(-c2ccccc2)c(=O)cc1O,11,11,-1,-1,·
CSc1ncc(Cl)c(C(=O)Nc2sc3c(c2C(=O)NCc2ccco2)CCCC3)n1,·,·,-1,·,·
O=C(CSc1nnc(NC(=O)c2c(F)cccc2F)s1)Nc1ccccc1F,-5,-20,-1,5,·
Cc1csc(NC(=O)c2ccc(N3CCCC3=O)cc2)n1,12,56*,-3,-1,?
Cc1nccc2c1[nH]c1ccccc12,-1,-9,6,-1,·
CC(C)C(=O)NNC(=O)CSc1nc(C2CCCCC2)nc2ccccc12,3,-4,3,-37,·
O=C(NC(=S)Nn1cnnc1)c1ccccc1Cl,4,78*,-5,5,-6
COC(=O)[C@]12C[C@H](CC(=O)N3CCC(c4ccccc4)CC3)C(=O)N(CCc3ccc(OC)c(OC)c3)C1=C[C@H](C(C)(C)C)O[C@@H]2C,·,·,2,·,·
Cc1cc(C)cc(N(CC(=O)N2CCn3c2nc2ccccc23)S(=O)(=O)c2c(C)noc2C)c1,-2,67*,5,8,-3
SMILES,BJeLR lethal,PrP 5UTR inh,PrPC surface inh,MazF activator,PrP UTR cherry
CN(C)c1ccc(C(=S)Nc2ccccc2)cc1,3,22,9,-5,·
Cc1cnc(NC(=O)c2cc3c(s2)CCCC3)s1,7,47,8,7,·
CCN(CC)c1nc2ccccc2nc1C(C#N)C(=O)NCCCOC (stereo not drawn),·,-2,-12,-9,·
CCOC(=O)c1ccc(NC(=O)Nc2ccon2)cc1,58*,66*,7,-2,79*
Cc1cccc(C)c1OCc1nnc(SCC(=O)O)n1-c1c(C)cccc1C,·,·,5,·,·
NCCCS(=O)(=O)O,-17,74*!,6,0,-7
CC1(C)C(=O)N(CCN2CCC(C(=O)c3ccc(F)cc3)CC2)c2ccccc21,·,53*,2,1,-22
COc1ccc(OC)c(-c2nc(C(=O)NCCCN3CCOCC3)cc3c2[nH]c2ccccc23)c1,5,54*,-5,-3,1
CC(=O)OCC(=O)[C@H]1CC[C@H]2[C@@H]3CCC4=CC(=O)CC[C@]4(C)[C@H]3CC[C@]12C,-7,-14,-2,9,·
O=C(Nc1nc2cc3c(cc2s1)OCCO3)C1=COCCO1,29,92*,11,0,86*
CCOC(=O)C1CCN(C(=O)C(C)(C)NC(=O)Nc2ccc(C(F)(F)F)cc2Cl)CC1,·,·,2,·,·
N/C(=N\OC(=O)c1ccc(Cl)cc1Cl)c1ccccn1,13,79*,3,8,55*
O=C(CSc1nncc2ccccc12)Nc1ccccc1,-2,-17,10,9,·
C[C@H]1CCC/C=C/[C@@H]2C[C@H](O)C[C@H]2[C@@H](O)/C=C/C(=O)O1,·,86*,93*,6,91*
CC(=O)OCC(COC(C)=O)(CN1C(=O)c2ccccc2C1=O)CN1C(=O)c2ccccc2C1=O,·,·,6,·,·
COC(=O)C1=C(C)N(Cc2ccc(Br)cc2)C(=S)NC1c1ccc(OC)cc1 (stereo not drawn),·,·,5,·,·
CN(C)CC(C)(C)CNS(=O)(=O)c1ccc(OC(F)(F)F)cc1,2,59*,1,0,2
C[C@]12CC[C@H]3[C@@H](CCC4=CC(=O)CC[C@@]43C)[C@@H]1CC[C@@H]2C(=O)CO,3,76*,4,5,-16
CCOC(=O)C1CCN(c2ncnc3c2cnn3-c2ccc(OC)cc2)CC1,·,4,4,-6,·
C=CCN(CC=C)S(=O)(=O)c1ccc(NC(=S)NC(=O)/C=C/c2ccccc2)cc1,-4,59*,2,-3,-9
O=c1c2ccccc2sc2ccc(C#CC3(O)CCCCC3)cc12,11,92*,5,0,86*
O=C(Nc1ccncc1)C1COc2ccccc2O1 (stereo not drawn),6,-24,-1,-14,·
CC(/C=C1\SC(=O)N(CCCC(=O)O)C1=O)=C\c1ccccc1,1,83*,-1,-4,86*
CCOC(=O)N[C@H](C(=O)N1CCC[C@H]1C(=O)NC1CCCC1)c1ccccc1,·,·,1,·,·
CC12CC[C@H]3[C@@H](CCC4(O)C[C@H](O)CCC34/C=N/NC(=O)c3ccccc3Cl)C1(O)CCC2C1=CC(=O)OC1 (stereo partly drawn),4,-31,-3,-8,·
CCCCCOC(=O)c1[nH]c2c(c1C)C(=O)CC(c1ccco1)C2 (stereo not drawn),26,59*,·,2,79*
CCOC(=O)[C@@]12CCCC3=C1N(CCC3)C(=O)[C@H]2CC(=O)N1CCSCC1,·,·,0,·,·
CCO[C@H]1OC(C(=O)NCc2ccccc2)=C[C@@H](c2ccc(C(F)(F)F)cc2)[C@@H]1CCCO,-22,-2,6,8,·

# Source: PubChem
